This is part of a sample that, as a whole, favours compounds with a hit. Of some 83,000 tested, about 20% had one in any assay.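 A percent growth of 40 corresponds to 60% growth inhibition; 0 means no net growth; -100 means all cells died. Active threshold: below 10.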 Active and inactive are the calls of the source.
Experiments:
Experiment in all cases: NCI-60 one-dose screen, 48 h (100 = growth as untreated, 0 = no growth, -100 = all killed)
Settings in all cases: 10 µM unless noted
[1] = tested on: SK-MEL-2 melanoma
[2] = tested on: EKVX NSCLC
[3] = tested on: SN12C renal
[4] = tested on: UO-31 renal
[5] = tested on: TK-10 renal
[6] = tested on: ACHN renal
[7] = tested on: CAKI-1 renal
[8] = tested on: A498 renal
[9] = tested on: CCRF-CEM leukemia
[10] = tested on: MOLT-4 leukemia
[11] = tested on: SR leukemia
[12] = tested on: RPMI-8226 leukemia
[13] = tested on: OVCAR-8 ovarian
[14] = tested on: OVCAR-5 ovarian
[15] = tested on: OVCAR-4 ovarian
[16] = tested on: SK-OV-3 ovarian
[17] = tested on: IGROV1 ovarian
[18] = tested on: OVCAR-3 ovarian
[19] = tested on: HS 578T breast
[20] = tested on: NCI/ADR-RES ovarian

Measured: growth

CC(C)C[C@@H](NC(=O)[C@@H](Cc1ccccc1)NC(=O)c1cnccn1)B1O[C@H]2[C@H](O)[C@@H](C(=O)NCCCC[C@@H]3NC(=O)[C@@H](Cc4ccccc4)NC(=O)[C@H](CC(=O)O)NC(=O)CNC(=O)[C@H](CCCN=C(N)N)NC3=O)O[C@@H](CN)[C@H]2O1
active: [1] -38.5% | [2] -12.6% | [3] -29.5% | [4] -16.4% | [5] -79.1% | [6] -8.22% | [7] -44.2% | [8] -94.5% | [9] 6.17% | [10] 0.435% | [11] 1.66% | [12] 0.803% | [13] -42.6% | [14] -19.2% | [15] -27.9% | [16] -42.2% | [17] 4.07% | [18] -55.3% | [19] 4.75% | [20] 7.01%

COC(=O)CCCCCn1c2ccccc2c2c3c(c4c5ccccc5[nH]c4c21)C(=O)N(O)C3=O
active: [6] -18.5% | [7] -16.8% | [10] -15.6%
inactive: [1] 77.3% | [2] 75.3% | [3] 37.8% | [4] 11.8% | [5] 74.4% | [8] 62% | [9] 11.4% | [11] 11.3% | [12] 22.4% | [13] 31.2% | [14] 86.6% | [15] 57.5% | [16] 70.2% | [17] 19.5% | [18] 33.2% | [19] 84.5% | [20] 23.1%

O=C(Nc1ccc(/C=C2\SC(=O)N(Cc3ccc(OC(F)(F)F)cc3)C2=O)cc1)c1ccc(Cl)c([N+](=O)[O-])c1
inactive: [1] 92.6% | [2] 91.1% | [3] 81.6% | [4] 67.9% | [5] 98.5% | [6] 89.3% | [7] 85.7% | [8] 82.2% | [9] 77% | [10] 78.4% | [13] 87.5% | [14] 85.5% | [15] 31.4% | [16] 93.7% | [17] 79.9% | [18] 48.2% | [19] 72.1% | [20] 73.6%
active: [11] -0.106% | [12] -11.2%

c1ccc2[nH]c(-c3ccc(Nc4nc(N5CCCCC5)nc(N5CCOCC5)n4)cc3)nc2c1
active: [1] -20.6% | [4] -37.8% | [7] -46.9% | [8] -28.6% | [9] 8.74% | [11] 9.79% | [12] 2.47% | [19] -12.6%
inactive: [2] 27.7% | [3] 52.4% | [5] 58.8% | [6] 22.9% | [10] 13.7% | [13] 45.7% | [14] 73.9% | [15] 61.2% | [16] 22.5% | [17] 51.3% | [18] 10.9% | [20] 45.6%

N#Cc1c(-c2ccc(O)cc2)c2c(N)nn(-c3ccccc3)c2[nH]c1=O
inactive: [1] 103% | [2] 101% | [3] 104% | [4] 71.8% | [5] 137% | [6] 100% | [7] 97.1% | [8] 108% | [9] 110% | [10] 98.1% | [11] 115% | [12] 101% | [13] 105% | [14] 105% | [15] 113% | [16] 102% | [17] 93% | [18] 110% | [19] 104% | [20] 102%

C/C(=C(/c1ccccc1)c1ccc(N2C(=O)c3cccc4c(NCc5ccccc5)ccc(c34)C2=O)cc1)c1ccccc1
inactive: [1] 107% | [2] 75.3% | [3] 92% | [4] 68.8% | [5] 145% | [6] 94.8% | [7] 84.5% | [8] 107% | [9] 89.1% | [10] 88.9% | [11] 83.6% | [12] 102% | [13] 95% | [14] 102% | [15] 101% | [16] 111% | [17] 94.8% | [18] 110% | [19] 96% | [20] 97.9%

COc1cc2c(cc1-c1c(C)noc1C)ncc1nc(C3CCC(F)(F)CC3)n([C@@H](C)COC(F)F)c12
active: [4] 3.65% | [8] -12.5% | [16] 7.59% | [19] 8.57%
inactive: [1] 71.4% | [2] 43.4% | [3] 58.5% | [5] 27.1% | [6] 36.5% | [7] 24.3% | [9] 50.8% | [10] 41.4% | [11] 24.7% | [12] 17.3% | [13] 46.1% | [14] 61.9% | [15] 43.2% | [17] 48.9% | [18] 39% | [20] 40.8%

N#CC1c2ccccc2-c2ccccc2N1C(=O)c1ccccc1 (stereo not given)
inactive: [1] 72.7% | [2] 29.5% | [3] 33.3% | [4] 42.5% | [5] 63.9% | [6] 30.1% | [7] 37.4% | [9] 41.7% | [10] 35.8% | [11] 65.2% | [12] 26.4% | [13] 22.3% | [14] 41.8% | [15] 38.1% | [16] 54.3% | [17] 24.2%
active: [8] 8.67% | [18] -8.36% | [19] 7.52% | [20] -47.4%

Nc1nc2c3ccncc3cc(-c3cccc(Cl)c3)c2c2cnccc12
active: [8] -12% | [10] 3.17% | [11] 9.04% | [12] 5.57%
inactive: [1] 59.1% | [2] 62.2% | [3] 36.4% | [4] 29.7% | [5] 32.3% | [6] 26.6% | [7] 29.1% | [9] 20% | [13] 24.1% | [14] 61.2% | [15] 65.6% | [16] 61.9% | [17] 59% | [18] 54.6% | [19] 35.5% | [20] 30.6%

Cc1ccc(-c2nc3ccc(Cl)cc3c(=O)n2N2C(=O)CSC2c2ccccc2Cl)cc1 (stereo not given)
inactive: [1] 96.2% | [2] 60% | [3] 69% | [4] 67.2% | [5] 74.6% | [6] 26.4% | [7] 60.3% | [8] 84.8% | [9] 74.8% | [10] 82.7% | [11] 80.8% | [12] 80.1% | [13] 27.3% | [14] 82.7% | [15] 14.4% | [16] 36.2% | [17] 57.5% | [18] 58.6% | [19] 56.6% | [20] 70.6%

O=C1CCN2C(=O)Nc3ccccc3C2C1 (stereo not given)
inactive: [1] 110% | [2] 99.8% | [3] 94.2% | [4] 94.1% | [5] 104% | [6] 106% | [7] 89.6% | [8] 120% | [9] 106% | [10] 97.8% | [11] 96.8% | [12] 111% | [13] 105% | [14] 90% | [15] 97.6% | [16] 101% | [17] 102% | [18] 111% | [19] 103% | [20] 107%

O=S(=O)(NCCCNc1cc(-c2cn(-c3ccccc3)nc2-c2cccc(O)c2)ccn1)c1ccc(F)cc1
inactive: [1] 44.7% | [2] 51.2% | [3] 47.3% | [4] 21.9% | [5] 50.6% | [6] 32.8% | [7] 41.4% | [8] 34.3% | [9] 19.4% | [10] 18.8% | [12] 21.4% | [13] 23.4% | [14] 65.5% | [15] 35.7% | [16] 49% | [17] 40.6% | [18] 45.8% | [19] 24.3% | [20] 25.9%
active: [11] 6.17%

CCN(CC)CCCCCNc1cc(OC(=O)c2ccccc2)cc2cccnc12
active: [11] -38.1%
inactive: [1] 140% | [2] 102% | [3] 95% | [4] 92.5% | [5] 145% | [6] 96.6% | [7] 91% | [8] 81.1% | [9] 93.9% | [10] 55.4% | [12] 100% | [13] 121% | [14] 121% | [15] 80.9% | [16] 108% | [17] 105% | [18] 51.6% | [19] 103% | [20] 99.3%

COc1ccc(/C=C/C(=O)NCCO)cc1
inactive: [1] 103% | [2] 98.7% | [3] 108% | [4] 84.6% | [5] 92% | [6] 101% | [7] 90.8% | [8] 85% | [9] 104% | [10] 101% | [11] 91.9% | [12] 105% | [13] 96.4% | [14] 88.2% | [15] 103% | [16] 94.2% | [17] 98.3% | [18] 101% | [19] 92.4% | [20] 104%

Reference: PubChem BioAssay (NCI)
